# PubChem BioAssay (Tox21)
# Where “and” joins values, the source holds several entries; their conditions need not be identical. Equal entries are not always repeated. Some compounds were tested as several samples or in several runs, with calls that do not always agree. Calls of active or inactive are those of the source. Calls follow the shape of the full dose curve.
# Target: Estrogen receptor (Homo sapiens) (UniProt P03372)
# Assay: qHTS assay to identify small molecule agonists of the estrogen receptor alpha (ER-alpha) signaling pathway in the presence of an antagonist (AID 1259383); also: nearly all actives have a fitted effect of over 15% in size; as to activation: top concentration of the series differs between compounds
# Settings: VM7Luc4E2 cells, ERE-luciferase, +ICI-182,780, 22 h; series mostly up to 92.4 µM; activation: at the top concentration
# Text: National Center for Advancing Translational Sciences [NCATS] NIH Chemical Genomics Center [NCGC] U.S. Environmental Protection Agency [EPA] National Institutes of Environmental Health Sciences [NIEHS] National Toxicology Program [NTP] Assay overview: Estrogen receptor (ER), a member of nuclear hormone receptor plays an important role in development, metabolic homeostasis and reproduction. Two subtypes of ER, ER-alpha and ER-beta, have similar expression patterns with some uniqueness in both types. Endocrine disrupting chemicals (EDCs) and their interactions with steroid hormone receptors like ER causes disruption of normal endocrine function. Therefore, it is important to understand the effect of environmental chemicals in ER signaling pathway. For identifying ER agonists, VM7Luc4E2 cell line has been used in the current assay. VM7Luc4E2 cell line (provided by Denison MS, University of California) endogenously expresses full-length ER-alpha and is stably transfected with a plasmid containing four estrogen responsive elements (ERE) upstream of a luciferase reporter gene. This current screening for measuring luciferase reporter gene activity using VM7Luc4E2 cells against Tox21 10K library collection is a confirmation study on agonist mode screening in presence of ER-antagonist (ICI-182,780) at 10.0nM final concentration.
# Assay Protocol Summary: VM7Luc4E2 cells were cultured in phenol red free assay medium containing 10% charcoal stripped FBS for 5 days prior to the assay. The cells were dispensed at 4,000 cells in 4uL of assay medium per well into white wall/solid-bottom 1536-well plates (Corning Life Sciences, Corning, NY) using a Multidrop Combi (Thermo Fisher Scientific Inc., Waltham, MA) dispenser. After the assay plates were incubated at 37C and 5% CO2 for 24hr, 1uL of 10.0nM (final concentration) ICI-182,780 or assay buffer was added using two separate tips of Flying Reagent Dispenser (FRD, Aurora Discovery, San Diego, CA). Then 23nL of compounds dissolved in DMSO at 15 concentrations and positive controls or DMSO only was transferred to the assay plates by a Pintool station (Wako, San Diego, CA). The assay plates were incubated at 37C and 5% CO2 for 22hr. For luciferase read, 4uL/well ONE-Glo reagent (Promega Corporation, Madison, WI) was added to each well using FRD and after 30min incubation at room temperature, luminescence signal was measured on ViewLux plate reader (PerkinElmer, Shelton, CT).
# % is scaled to controls: 0 for no effect and ±100 for the full control effect; potency is read from the fitted curve at half-maximal effect.
# Chain of Estrogen receptor (Homo sapiens) (P03372 whole entry, looked up): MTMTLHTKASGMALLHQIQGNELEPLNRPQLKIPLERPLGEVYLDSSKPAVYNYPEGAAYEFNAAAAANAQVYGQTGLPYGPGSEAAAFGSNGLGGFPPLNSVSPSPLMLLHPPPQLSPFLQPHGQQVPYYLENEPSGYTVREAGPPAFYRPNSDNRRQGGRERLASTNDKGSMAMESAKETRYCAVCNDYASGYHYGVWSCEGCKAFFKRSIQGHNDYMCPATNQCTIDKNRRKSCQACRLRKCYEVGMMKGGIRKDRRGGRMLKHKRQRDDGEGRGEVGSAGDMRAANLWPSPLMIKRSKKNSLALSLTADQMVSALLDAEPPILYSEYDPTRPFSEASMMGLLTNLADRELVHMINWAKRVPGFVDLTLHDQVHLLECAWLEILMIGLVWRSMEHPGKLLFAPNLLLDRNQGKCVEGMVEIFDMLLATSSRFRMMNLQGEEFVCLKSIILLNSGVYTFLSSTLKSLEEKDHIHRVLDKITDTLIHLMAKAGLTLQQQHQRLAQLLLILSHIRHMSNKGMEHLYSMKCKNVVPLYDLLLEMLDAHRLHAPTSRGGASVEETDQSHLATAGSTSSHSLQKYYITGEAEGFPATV
Compound,activation,Potency
CCCCCCC(=O)CCCCCC/C=C/C[C@@H](O)[C@H](O)[C@@](N)(CO)C(=O)O,-1.01% [at 19 µM] (inactive),
CCC(CC)(CNC(=O)CCCO)c1cccc(OC)c1,-0.515% [at 42.5 µM] (inactive),
C[C@H](CN1CCOCC1)C(C(=O)N1CCCC1)(c1ccccc1)c1ccccc1,-2.68% (inactive),
Cn1c(CCCC(=O)O)nc2cc(N(CCCl)CCCl)ccc21,-0.376% [at 42.5 µM] (inactive),
O=C1C2CC=CCC2C(=O)N1SC(Cl)(Cl)Cl (stereo not given),,2.42 µM (active) and inactive
CN(C)C(=O)Oc1cc(OC(=O)N(C)C)cc(C(O)CNC(C)(C)C)c1 (stereo not given),-2.67% [at 42.5 µM] (inactive),
CCC(C)(C#N)N=NC(C)(C#N)CC (stereo not given),0.136% (inactive),
N#CN=C1SCCN1Cc1ccc(Cl)nc1,1.09% (inactive),
O=C(Cl)OCc1ccccc1,-0.467% (inactive),
C(COCC1CO1)OCC1CO1 (stereo not given),1.14% (inactive),
C[C@]12C=CC(=O)C=C1CC[C@@H]1[C@@H]2CC[C@@]2(C)[C@H]1CC[C@]2(C)O,,2.98 µM (active)
Clc1nc(Cl)nc(Nc2ccccc2Cl)n1,-0.818% (inactive),
CCCN1CCC[C@@H]2Cc3[nH]ncc3C[C@H]21,-1.02% [at 42.5 µM] (inactive),
CCCCCCCC(=O)Cl,1.53% (inactive),
CN(C)CCN(C)C,-0.137% (inactive),
C=C(C)[C@H]1CN[C@H](C(=O)O)[C@H]1CC(=O)O,0.0808% [at 42.5 µM] (inactive),
C/C(=N\NC(=O)Nc1cc(F)cc(F)c1)c1ncccc1C(=O)O,,inactive
C[C@H]1CCCC(=O)CCC/C=C/c2cc(O)cc(O)c2C(=O)O1,,41.7 nM (active) and 56.3 nM (active)
ClC1=C(Cl)C2(Cl)C(CBr)CC1(Cl)C2(Cl)Cl (stereo not given),,inactive
COc1cccc(C=O)c1,-2.44% (inactive),

Compound,activation,Potency
O=C(O)C(Br)(Br)Br,-0.0006% (inactive),
O=C(Cl)c1ccccc1,0.489% (inactive),
O=[N+]([O-])CCO,-1.52% (inactive),
CC(=O)CN(CC(C)=O)N=O,-1.8% (inactive),
CCN[C@H](C)Cc1cccc(C(F)(F)F)c1,0.429% (inactive),
NC(=O)OCCCc1ccccc1,0.366% [at 42.5 µM] (inactive),
CC(O)CCl (stereo not given),0.123% (inactive),
COc1cccc([C@@]2(O)CCCC[C@@H]2CN(C)C)c1,-1.68% [at 42.5 µM] (inactive),
CCN(CC)C1CCCCC1,-1.72% (inactive),
COc1ccccc1OC,0.318% (inactive),
Cn1c(N)nc2c3cccnc3ccc21,8.39% (inactive),
Clc1cc2c(cc1Cl)Oc1cc(Cl)c(Cl)cc1O2,-1.56% [at 0.349 µM] (inactive),
OCC(Cl)CCl (stereo not given),0.287% (inactive),
CC1N=C(N)OC1c1ccccc1 (stereo not given),3.31% (inactive),
O=C(Cl)C(Cl)(Cl)Cl,0.245% (inactive),
O=C(Cl)C(Cl)Cl,0.0268% (inactive),
CC(C)(C)C(=O)Cl,0.121% (inactive),
CCOC(=O)CC(SP(=S)(OC)OC)C(=O)OCC (stereo not given),,inactive
C[C@H](N)C(=O)c1ccccc1,-0.0361% (inactive),
COC(=O)c1ccccc1CS(=O)(=O)NC(=O)Nc1nc(OC)cc(OC)n1,1.06% (inactive),
